Bioassay records (PubChem)
Only some compounds are listed: those with a hit (about 9.2% of all), similar ones and a draw of the others.
ELG1 repair inh: ELG1-dependent DNA repair inhibition. HEK293T ELG1-luciferase reporter, luminescence, 16 h; DNA damage induced by 5-fluorouridine. Potency, µM (doses to about 46.1 µM), inactives show at the highest dose activity change, negative = inhibition, hits mostly inhibitors. hit rate 2.3% among 330,000; also: % is scaled to controls: 0 for no effect and ±100 for the full control effect; nearly all actives have a fitted effect of over 55% in size
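DMSO vehicle served as the neutral condition. Each well held 2,000 cells given 5-fluorouridine plus compound; after 16 hr at 37 °C/5% CO2, ONE-Glo was added and luciferase measured 30 min later.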
NPC1 promoter act: NPC1 promoter activation; Huh7 NPC1 promoter luciferase reporter, 24 h; Potency, µM (highest dose often 9.22 µM), without a hit: at the highest dose activation, most hits filed as activators; hit rate 2.4% among 320,000; AID 485313; also: % of control where 0% means no effect; nearly all actives have a fitted effect of over 60% in size
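Luminescence read-out of NPC1 promoter-driven luciferase in stably transfected Huh7 cells; compounds delivered in DMSO and left 24 h at 37C, 5% CO2, qHTS titration format.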
Rab9 promoter act: activates the Rab9 promoter | Huh7 Rab9 promoter-luciferase reporter, luminescence, 24 h | Potency, µM (doses to about 9.22 µM), for inactives: top-dose activation, negative = inhibition, hits mostly activators | hit rate 2.8% among 320,000; also: % of control where 0% means no effect; nearly all actives have a fitted effect of over 60% in size
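Luminescence read-out: Huh7 cells stably expressing Rab9-luciferase, treated 24 h with compound at 37 °C, then lysed with luciferase reagent for 10 min at ambient before reading.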
SMN2 splice enh: enhancers of SMN2 splice variant expression. HEK293 SMN2-luciferase splicing reporter, luminescence, 30-36 h. hit rate 2.8% among 210,000. Potency, µM (series often up to 46.1 µM), for inactives: top-dose activity change, positive = activation, usual class: activators; also: % of control where 0% means no effect; nearly all actives have a fitted effect of over 55% in size
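HEK293 cells carry an SMN2 minigene-luciferase reporter in which exon 7 inclusion puts luciferase in frame. Cells were seeded at 2000 cells/well, attached for 10-12 hours, then exposed to compounds for 30-36 hours at 37C before ONE-Glo luminescence.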
ELG1 genotox: genotoxicity induction in ELG1-luciferase HEK293T cells; HEK293T ELG1-luciferase reporter, luminescence, 16 h; Potency, µM (titrated, usually from 46 µM), inactives show top-dose activity change, positive = activation, actives largely listed as activators; hit rate 1.3% among 330,000; AID 504466; also: % of control where 0% means no effect; nearly all actives have a fitted effect of over 60% in size
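Genotoxicity was scored as increased ELG1-luciferase reporter signal, measured by ONE-Glo luminescence (30 min, room temperature). Compound or vehicle exposure of the HEK293T reporter cells lasted 16 hr at 37°C.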
FLuc modulator: inhibits or activates purified firefly luciferase, miR-21 counter-screen | P08659 | purified FLuc, Km substrates, luminescence inhibition | Potency, µM (highest dose often 57.5 µM), for the others: at the highest dose activity change, negative = inhibition, hits mostly inhibitors | hit rate 6.9% among 360,000 | AID 588342;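 also: plate controls were vehicle for no effect and reference inhibitor for full effect; nearly all actives have a fitted effect of over 55% in size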
Target sequence (P08659 whole entry, looked up): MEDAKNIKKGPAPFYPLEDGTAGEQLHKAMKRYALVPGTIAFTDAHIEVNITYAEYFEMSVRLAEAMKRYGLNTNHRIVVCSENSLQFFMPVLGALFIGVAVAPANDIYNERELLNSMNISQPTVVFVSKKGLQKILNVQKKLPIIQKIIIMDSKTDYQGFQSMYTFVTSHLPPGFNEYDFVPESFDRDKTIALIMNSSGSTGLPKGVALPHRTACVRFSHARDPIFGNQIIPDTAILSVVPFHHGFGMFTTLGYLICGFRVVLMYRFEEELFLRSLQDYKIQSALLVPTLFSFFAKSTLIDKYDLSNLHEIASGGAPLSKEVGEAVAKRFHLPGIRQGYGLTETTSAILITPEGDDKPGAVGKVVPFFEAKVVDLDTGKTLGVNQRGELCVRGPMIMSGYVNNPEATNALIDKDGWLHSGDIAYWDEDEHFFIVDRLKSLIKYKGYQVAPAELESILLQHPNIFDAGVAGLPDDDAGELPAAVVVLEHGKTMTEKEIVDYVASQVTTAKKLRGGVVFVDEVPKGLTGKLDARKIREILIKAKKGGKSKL
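Purified P. pyralis luciferase, 10 nM final, with Km-level 10 uM D-luciferin and 10 uM ATP in 50 mM Tris acetate pH 7.5, 10 mM Mg acetate, 0.01% Tween-20, 0.05% BSA; 6-point qHTS titration about 60 µM downward; luminescence read.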
An asterisk follows results filed as active; ? = inconclusive; . = no result given; [ ] = another dose, or the depositor's remark. Calls follow the shape of the dose curve; as a rule, active = well fitted curve in the direction sought with a large enough effect; inconclusive = small, poorly fitted or top-dose-only effect, or another doubt; inactive = no such curve, though single readings can be large; an effect the other way counts as inactive or inconclusive. Potency is read from the fitted curve at half-maximal effect.

SMILES	ELG1 repair inh	NPC1 promoter act	Rab9 promoter act	SMN2 splice enh	ELG1 genotox	FLuc modulator
CC1CCCCC12NC(=O)N(CC(=O)NC(=O)Nc1ccc3c(c1)OCCO3)C2=O (centres undefined)	?	2.8µM*	3.5µM*	13µM*	?	11µM*
CCOc1ccc(-n2c(=S)sc3c(=O)n(-c4ccc(F)cc4)c(SCC(=O)O)nc32)cc1	6%	6%	6%	.	0%	1%
Cc1ccc(OC(=O)c2ccc3nc(C)sc3c2)cc1	?	0.79µM*	0.63µM*	14µM*	2.9µM*	2.4µM*
CCOC(=O)c1c(C)sc2c1N(C(=O)CN1CCOCC1)c1cc(Cl)ccc1S2	?	0%	-2%	10%	-11%	2%
CN(C(=O)c1ccccc1-c1ccccc1C(=O)O)c1ccccc1	-10%	1%	3%	.	0%	0%
O=c1c2ccccc2nnn1Cc1ccc2ccccc2c1	?	-2%	8%	.	6%	?
O=C(OCc1ccccc1)/C(=C/c1cccc2ccccc12)NC(=O)c1ccccc1	-7%	-2%	0%	20%	3%	0%
CC(=O)N(/N=C1/C(=O)Nc2ccccc21)c1ccccc1	?	?	?	.	11%	-17%
Cc1cc(N2CCOCC2)nc2ccc(NC(=O)CCC(=O)N3CCCC(C)C3)cc12 (centres undefined)	?	4µM*	?	13µM*	?	21µM*
COc1cccc(NC(=O)c2cccnc2)c1	?	-3%	14%	?	1%	1%
Cc1ccc(C(=O)NC2CCN(C(=O)Nc3ccccc3)CC2)cc1	14%	-2%	0%	.	-1%	3%
Cc1noc(-c2ccc(-c3noc(-c4cccc(Cl)c4)n3)cc2)n1	.	.	.	.	.	-2%
COCCSc1ccccc1C(=O)N1CCC(Cc2ccccc2)CC1	23µM*	3%	-3%	-17%	-12%	0%
CCOC(=O)c1sc(/N=C/c2c(O)ccc3ccccc23)cc1C	?	3%	2%	-34%	0%	19µM*
CC(C)(C)c1cc(-c2csc(Nc3ccccc3)[n+]2Cc2ccc(C(=O)O)cc2)cc(C(C)(C)C)c1O	16µM*	-2%	-2%	.	-18%	-1%
COc1ccc(-c2cc3ccc(OCC(C)=O)cc3oc2=O)cc1OC	?	4µM*	2µM*	.	?	15µM*
O=C(Nc1ccc(Cl)c(S(=O)(=O)N2CCOCC2)c1)c1ccc(OCC2CCCO2)cc1 (centres undefined)	2.9µM*	-34%	-44%	-58%	-20%	-18%
CC(CCc1ccco1)NC(=O)c1cc2c(-c3ccccc3F)nn(C)c2s1 (centres undefined)	16µM*	0%	1%	-14%	-9%	-4%
Cn1ccs/c1=N\C(=O)Nc1ccccc1	?	2.5µM*	3.2µM*	.	?	11µM*
CCCCc1ccc(-n2nc3ccc(NC(=O)c4cc5ccccc5o4)cc3n2)cc1	.	.	.	-9%	.	1%
CCC(C)(CN(C)C)OC(=O)c1ccccc1 (centres undefined)	?	-3%	-1%	.	-1%	8%
O=C(COC(=O)CNC(=O)C1CCCCC1)Nc1ccc2ccccc2c1	?	2%	20%	7%	13%	-10%
Cc1ccc2scc(N3CCc4ccccc4C3)c(=O)c2c1	.	.	.	.	.	4.8µM*
C=CCN1C=CC(=C/C=C(/C#N)C(=O)OCC)C=C1	?	2.5µM*	2µM*	1.4µM*	7.3µM*	2.4µM*
CCN1CCCC1Cn1c(-c2ccccc2)nc2c(NCCOC)nc(C)nc21 (centres undefined)	.	.	.	-13%	.	.
SMILES	ELG1 repair inh	NPC1 promoter act	Rab9 promoter act	SMN2 splice enh	ELG1 genotox	FLuc modulator
Cc1ccccc1Oc1ccc(Oc2ccccc2C)nn1	?	4µM*	?	?	?	?
COC(=O)c1cccc(NC(=O)Cc2coc3cc(OC)ccc23)c1	?	21%	?	-41%	0%	17µM*
O=C(O)CCCn1cc(NC(=O)COc2ccc([N+](=O)[O-])cc2)cn1	16%	-5%	-4%	.	1%	1%
COc1cccc(CN(C)C(=O)c2cc(COc3ccc4ncccc4c3)on2)c1	?	-27%	-56%	.	-12%	-14%
CC(C)(CC(=O)O)CC(=O)NCc1c(Cl)cccc1Oc1ccccc1	?	-3%	0%	.	1%	0%
COc1ccc(-c2ccc3c(N)c(C(=O)c4ccc(OC)c(OC)c4)sc3n2)cc1	?	10%	15%	19%	16%	-9%
Cc1cn(C2OC(COC(=O)c3ccccc3)C(O)C2O)c(=O)[nH]c1=O (centres undefined)	16%	-1%	8%	-5%	0%	2%
COc1ccc(C(=O)O)cc1NC(=S)NC(=O)/C=C/c1ccc(C(C)C)cc1	11%	2%	-3%	.	0%	11µM*
CC(=O)c1ccc(C(=O)N2CCCC(N3CCN(c4ccc(F)cc4)CC3)C2)s1 (centres undefined)	0%	14%	20%	.	-1%	-15%
O=Cc1ccccc1OCCOc1ccccc1C=O	?	0%	3%	?	?	24µM*
COc1ccccc1N1CCN(/N=C/c2ccc(Cl)c([N+](=O)[O-])c2)CC1	?	28%	24%	.	?	15µM*
COc1cc(OC)c(-c2nc(-c3ccncc3)no2)cc1OC	?	0%	2%	.	-3%	-1%
CCOC(=O)Nc1ccc2c(c1)OCO2	?	?	?	10%	?	?
CCCn1c(/C=C/c2ccco2)nc2ccccc21	?	20%	19%	14µM*	1%	12µM*
Cc1nc(NC(=O)c2cncc(Br)c2)ccc1Br	?	?	?	.	5%	0%
